# Data as given in PubChem BioAssay (NCATS).
# Where “and” joins values, the source holds several entries; their conditions need not be identical. Identical values can stand only once. Results filed as inconclusive are left out. Calls of active or inactive are those of the source. Calls follow the shape of the full dose curve.
# Experiment: qHTS Assay for Lipid Storage Modulators (AID 1519); as to activity change, negative = inhibition: % is scaled to controls: 0 for no effect and ±100 for the full control effect
# Conditions: Drosophila S3 cells, BODIPY lipid droplet/cell ratio, laser cytometry, cells loaded with oleic acid
# Outline: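 Cells seeded at 5,000 per well were treated with compounds over a concentration series and loaded with oleic acid (400 uM, as added). Lipid droplet fluorescence (488 nm excitation, 500-530 nm channel) was read by laser-scanning cytometry and normalized to 20 uM Triacsin C.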
# [1] = measured here: cell count channel max response
# [2] = measured here: lipid channel max response
SMILES,"activity change, negative = inhibition (at 25.7 µM (top of the series))",max response [1],max response [2],"activity change, negative = inhibition (at 57.5 µM (top of the series))"
O=C(O)COC(=O)Cc1ccccc1Nc1c(Cl)cccc1Cl,1.87% (inactive),-9.2%,-7.55%,
Cc1cc(O)cc(C)c1Cl,,-12.4%,1.81%,11.1% (inactive)
CCc1cccc(CC)c1NC(=O)CN(CC(=O)O)CC(=O)O,1.96% (inactive),-4.83%,-3.06%,
O=C(CCBr)N1CCN(C(=O)CCBr)CC1,,16.2%,29.1%,9.22% (inactive)
C[n+]1ccccc1/C=N/O,,15.5%,23.8%,6.44% (inactive)
CCN(CC)CCc1nc(-c2ccccc2)no1,-4.73% (inactive),-16%,-19.5%,
CN/C(=C\[N+](=O)[O-])NCCSCc1csc(CN(C)C)n1,-0.861% (inactive),-17.1%,-17.9%,
O=c1[nH]cnc2nc[nH]c12,,11.9%,19.1%,6.77% (inactive)
CCCCOC(=O)c1ccc(N)cc1,0.621% (inactive),-14.7%,-12.8%,
CC(=O)SC[C@@H](Cc1ccccc1)C(=O)NCC(=O)OCc1ccccc1,-7.97% (inactive),-8.69%,-18.1%,
Cc1onc(-c2ccccc2)c1-c1ccc(S(N)(=O)=O)cc1,,11.6%,23.9%,13.7% (inactive)
C[C@@H]1CCC[C@H](C)N1,-3.01% (inactive),-4.31%,-8.89%,
NS(=O)(=O)c1cc(C2(O)NC(=O)c3ccccc32)ccc1Cl (configuration not stated),,20%,27%,3.99% (inactive)
Cc1[nH]c(C)c(Cl)c(=O)c1Cl,,4.05%,14%,7.41% (inactive)
C1CCN2C[C@@H]3C[C@@H](CN4CCCC[C@@H]34)[C@H]2C1,,14.6%,18.3%,2.67% (inactive)
CC1CCc2cc(F)cc3c(=O)c(C(=O)O)cn1c23 (configuration not stated),,18.4%,28.6%,6.51% (inactive)
CC(N)CCCC(C)(C)O (configuration not stated),,25.6%,35.7%,4.55% (inactive)
Cc1cc(NC(=O)C2=C(O)c3ccccc3S(=O)(=O)N2C)no1,-0.235% (inactive),-4.56%,-5.22%,
Cc1c(N(C)C)c(=O)n(-c2ccccc2)n1C,-4.33% (inactive),-0.692%,-4.11%,
CC(=O)N[C@@H](CC(C)C)C(=O)O,-0.448% (inactive),-13.9%,-14.5%,

SMILES,"activity change, negative = inhibition (at 25.7 µM (top of the series))",max response [1],max response [2],"activity change, negative = inhibition (at 57.5 µM (top of the series))"
O=C(O)c1cc(=O)c2ccccc2o1,,15.2%,23.7%,0.609% (inactive)
O=C(O)CCCCC1CCSS1 (configuration not stated),,11.5%,16.4%,3.99% (inactive)
CC(=O)NCc1c(I)c(NC(C)=O)c(I)c(C(=O)O)c1I,,17.6%,37%,14.5% (inactive)
CC[N+](C)(CC)CCOC(=O)C1c2ccccc2Oc2ccccc21,-1.37% (inactive),-9.32%,-11.4%,
O=C(O)c1ccccc1OP(=O)(O)O,1.48% (inactive),3.1%,4.99%,
COc1ccccc1OCC(O)CO (configuration not stated),,-0.08%,10.1%,8.3% (inactive)
CC[N+](CC)(CC(=O)Nc1c(C)cccc1C)Cc1ccccc1,-1.02% (inactive),-6.23%,-4.81%,
C=CCSCC1Nc2cc(Cl)c(S(N)(=O)=O)cc2S(=O)(=O)N1 (configuration not stated),,6.41%,6.24%,8.24% (inactive)
O=C(O)c1ccccc1C(=O)Nc1ccc(S(=O)(=O)Nc2nccs2)cc1,-0.565% (inactive),-5.87% and 21%,-9.76% and 42%,12.9% (inactive)
Nc1ccc(S(=O)(=O)c2ccc(N)cc2)cc1,-0.694% (inactive),4.2%,4.3%,
Cn1c(=O)c2c(ncn2CCO)n(C)c1=O,-0.0249% (inactive),7.29% and 18.9%,6.36% and 16.1%,6.15% (inactive)
CC(C)=CCC/C(C)=C/CO,,14.3%,29.9%,10.2% (inactive)
Cc1cccc(C(=O)O)c1O,,1.99%,8.34%,6.75% (inactive)
CC(=O)Oc1cccc(O)c1,,7.77%,18.4%,7.58% (inactive)
C[C@@H](N)C(=O)O,,-10.1%,-15.3%,-5.25% (inactive)
CC(C)(C)C(=O)OCOC(=O)[C@@H]1N2C(=O)[C@@H](NC(=O)[C@H](N)c3ccccc3)[C@H]2SC1(C)C,2.04% (inactive),-13%,-12.6%,
CNCc1ccccc1,,16%,24.6%,4.39% (inactive)
CCOC(N)=O,,18.8%,25.8%,5.36% (inactive)
C/C=C/C(=O)N(CC)c1ccccc1C,,2.55%,11.8%,9.1% (inactive)
CN[C@@H]1[C@H](O)[C@H](NC)[C@H]2O[C@@]3(O)C(=O)C[C@@H](C)O[C@H]3O[C@@H]2[C@H]1O,,7.5%,3.08%,-5.49% (inactive)
